Experimental data taken from PubChem BioAssay (Tox21).
Records with an inconclusive call do not appear. A call without a number means that no potency is given here. Active and inactive are the calls of the source. Unless noted, the call rests on the fitted dose curve.

Legend:
[1] = Nuclear factor erythroid 2-related factor 2/antioxidant responsive element (Nrf2/ARE) small molecule agonists: qHTS cell viability counter screen in human keratinocytes (AID 1919968; active means well fitted curve in the direction sought with a large enough effect in the repeat runs; an effect the other way counts as inactive or inconclusive; further: nearly all actives have a fitted effect of over 55% in size)
In short: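 Measured as CellTiter-Fluor fluorescence, this readout tracks cytotoxicity in the same wells as the ARE-luciferase screen. HaCaT reporter cells (1,500/well) received compounds after a 5 h pre-incubation and were exposed for 23 h.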

[2] = Nuclear factor erythroid 2-related factor 2/antioxidant responsive element (Nrf2/ARE) small molecule agonists: luciferase reporter gene qHTS assay in human keratinocytes (AID 1919969); further: nearly all actives have a fitted effect of over 35% in size; further: potency means the concentration at half of the fitted maximal effect
[3] = biological target: Gonadotropin-releasing hormone receptor (Homo sapiens) (UniProt P30968); assay: Human gonadotropin-releasing hormone receptor (GnRHR) small molecule agonists, calcium flux assay in GnRHR-HEK293 cells (AID 1920063); further: nearly all actives have a fitted effect of over 35% in size
Sequence of Gonadotropin-releasing hormone receptor (Homo sapiens) (P30968 whole entry, looked up): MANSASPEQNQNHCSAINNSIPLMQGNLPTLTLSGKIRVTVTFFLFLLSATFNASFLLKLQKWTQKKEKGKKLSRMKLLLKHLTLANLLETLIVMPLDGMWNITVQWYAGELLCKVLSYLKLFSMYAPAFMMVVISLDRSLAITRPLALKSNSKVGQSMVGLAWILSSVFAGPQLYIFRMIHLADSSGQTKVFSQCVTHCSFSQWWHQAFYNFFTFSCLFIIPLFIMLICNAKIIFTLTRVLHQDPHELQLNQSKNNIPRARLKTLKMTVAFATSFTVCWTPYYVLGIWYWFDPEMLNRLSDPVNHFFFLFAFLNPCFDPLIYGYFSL
In short: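 Fluorescence kinetics (480 nm excitation, 540 nm emission; 3 min, 1 s steps) report calcium mobilisation in human GnRHR-HEK293 cells in agonist mode. Dye incubation: 1 h, 37 C.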

[4] = biological target: KiSS-1 receptor (Homo sapiens) (UniProt Q969F8); assay: Human kisspeptin (KISS1R) small molecule agonists, calcium flux assay in KISS1R-HEK293 cells (AID 1920064; active means well fitted curve in the direction sought with a large enough effect in the repeat runs; an effect the other way counts as inactive or inconclusive)
Sequence of KiSS-1 receptor (Homo sapiens) (Q969F8 whole entry, looked up): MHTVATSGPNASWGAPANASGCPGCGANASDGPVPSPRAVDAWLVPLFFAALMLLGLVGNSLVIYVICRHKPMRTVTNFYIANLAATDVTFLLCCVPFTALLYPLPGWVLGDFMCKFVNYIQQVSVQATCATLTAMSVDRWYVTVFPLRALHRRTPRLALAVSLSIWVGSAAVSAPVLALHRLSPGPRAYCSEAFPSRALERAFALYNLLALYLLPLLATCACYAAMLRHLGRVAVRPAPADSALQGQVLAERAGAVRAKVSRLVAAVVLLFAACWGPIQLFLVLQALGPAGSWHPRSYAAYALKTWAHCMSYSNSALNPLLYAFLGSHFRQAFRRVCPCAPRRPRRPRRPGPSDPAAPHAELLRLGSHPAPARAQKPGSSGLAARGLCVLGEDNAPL
In short: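 Measures KISS1R agonism through calcium-sensitive dye fluorescence in stably transfected HEK293 cells, read for 3 min after pin-tool compound delivery; 15-point titrations in triplicate.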

[5] = G protein-coupled receptor (GPCR) small molecule agonists, calcium flux assay: HEK293 wild type cell line counter screen (AID 1920065)
In short: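 Readout: fluorescence at 480 nm excitation/540 nm emission, sampled at 1 s intervals for 3 min. Cells had been cultured 18 h, then dye-loaded 1 h at 37 C before compound or ATP addition.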

[6] = p53 small molecule agonists, cell-based qHTS assay with human liver microsomes (AID 1963577);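 further: p53 response element beta-lactamase reporter cells with liver microsomes plus NADPH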
In short: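 Metabolically competent format: test substances, human liver microsomes and NADPH (both 0.5 mg/mL final) incubated with p53RE-bla cells 16 h at 37 C. Beta-lactamase reporter signal then quantified by fluorescence.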

[7] = p53 small molecule agonists, cell-based qHTS assay with rat liver microsomes (AID 1963578)
In short: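 Each plate received p53RE-bla cells, then compound, then rat liver microsomes and NADPH (both 0.5 mg/mL final). Plates were held 16 h at 37 C, and beta-lactamase activity was detected with LiveBLAzer over 2 h.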

[8] = p53 small molecule agonists, cell-based qHTS assay with human liver microsomes: qHTS cell viability counter screen (AID 1963579); further: nearly all actives have a fitted effect of over 45% in size
In short: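 Tox21 library compounds, delivered from DMSO stocks, were tested on p53RE-bla cells together with 0.5 mg/mL human liver microsomes and 0.5 mg/mL NADPH (final) over 16 h at 37 C; CellTiter-Glo luminescence served as the cytotoxicity measure.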

[9] = p53 small molecule agonists, cell-based qHTS assay with rat liver microsomes: qHTS cell viability counter screen (AID 1963580); further: nearly all actives have a fitted effect of over 45% in size
In short: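 Intracellular ATP, by CellTiter-Glo luminescence, defines viability. HCT-116 p53RE-bla cells, 4,000 per well, were compound-treated in the presence of rat liver microsomes and NADPH for 16 h at 37 C.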

[10] = p53 small molecule agonists, cell-based qHTS assay: qHTS cell viability counter screen (AID 1963581); further: nearly all actives have a fitted effect of over 45% in size
In short: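 In the same plates used for the p53 bla reporter, HCT-116 cells given compounds for 16 h at 37 C received CellTiter-Glo; luminescence was recorded 30 min later at room temperature.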

[11] = p53 small molecule agonists, cell-based qHTS assay (AID 1963582; active means well fitted activation curve with a large enough effect in the signal ratio in the repeat runs, not every such curve was filed as active; the % refers to the signal ratio)
In short: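 Compounds are pin-transferred in DMSO onto p53RE-bla cells and incubated 16 h at 37 C. The B/G FRET beta-lactamase substrate is then applied for 2 h at RT and fluorescence recorded.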

[12] = biological target: 5-hydroxytryptamine receptor 2A (Homo sapiens) (UniProt P28223); assay: 5-hydroxytryptamine receptor 2A (HTR2A) small molecule antagonists, cell-based qHTS assay (AID 1963586); further: nearly all actives have a fitted effect of over 45% in size
Sequence of 5-hydroxytryptamine receptor 2A (Homo sapiens) (P28223 whole entry, looked up): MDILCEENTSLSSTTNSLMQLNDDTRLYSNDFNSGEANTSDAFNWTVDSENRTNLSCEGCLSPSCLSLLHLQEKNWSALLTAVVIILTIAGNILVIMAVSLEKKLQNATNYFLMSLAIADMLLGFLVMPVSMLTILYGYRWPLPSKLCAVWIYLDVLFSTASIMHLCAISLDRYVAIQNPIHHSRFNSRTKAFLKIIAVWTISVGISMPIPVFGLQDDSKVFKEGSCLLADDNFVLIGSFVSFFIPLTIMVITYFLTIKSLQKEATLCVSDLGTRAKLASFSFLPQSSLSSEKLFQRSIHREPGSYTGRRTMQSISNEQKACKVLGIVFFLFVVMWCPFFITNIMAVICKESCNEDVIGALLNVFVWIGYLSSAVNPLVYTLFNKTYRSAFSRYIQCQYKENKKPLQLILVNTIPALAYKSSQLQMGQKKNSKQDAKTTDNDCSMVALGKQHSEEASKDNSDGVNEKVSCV
In short: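 Antagonist-mode intracellular calcium assay: DOI (4 nM) added after 5 min compound pre-incubation at room temperature to dye-loaded HTR2A-CHO cells. Fluorescence followed for 3 min, sampled every second.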

[13] = biological target: 5-hydroxytryptamine receptor 2A (Homo sapiens) (UniProt P28223); assay: 5-hydroxytryptamine receptor 2A (HTR2A) small molecule agonists, cell-based qHTS assay (AID 1963587); further: nearly all actives have a fitted effect of over 30% in size; further: potency means the concentration at half of the fitted maximal effect
In short: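 Kinetic calcium-flux fluorescence (2 min, 1 sec intervals) after compound addition in agonist mode. HTR2A-CHO cells were cultured 18 h, then dye-loaded 1 h at 37 C.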

[14] = biological target: Muscarinic acetylcholine receptor M1 (Homo sapiens) (UniProt P11229); assay: Cholinergic receptor muscarinic 1 (CHRM1) small molecule antagonists, cell-based qHTS assay (AID 1963588); further: nearly all actives have a fitted effect of over 40% in size
Sequence of Muscarinic acetylcholine receptor M1 (Homo sapiens) (P11229 whole entry, looked up): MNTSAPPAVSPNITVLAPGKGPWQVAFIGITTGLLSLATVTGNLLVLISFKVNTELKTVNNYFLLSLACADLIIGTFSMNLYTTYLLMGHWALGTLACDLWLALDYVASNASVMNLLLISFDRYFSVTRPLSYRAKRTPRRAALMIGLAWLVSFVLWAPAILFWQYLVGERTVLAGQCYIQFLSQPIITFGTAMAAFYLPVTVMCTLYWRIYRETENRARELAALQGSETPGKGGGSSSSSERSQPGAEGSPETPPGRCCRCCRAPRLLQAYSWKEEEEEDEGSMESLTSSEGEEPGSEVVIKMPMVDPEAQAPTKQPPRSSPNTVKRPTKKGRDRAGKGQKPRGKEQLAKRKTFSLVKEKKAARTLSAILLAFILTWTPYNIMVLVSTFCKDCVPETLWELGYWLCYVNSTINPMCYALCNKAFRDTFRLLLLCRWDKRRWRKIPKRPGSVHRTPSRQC
In short: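 CHRM1-CHO calcium-flux assay, antagonist mode. Cells were seeded 18 h, dye-loaded 1 h at 37 C and given compound for 5 min at RT, then acetylcholine was added at 50nM. FDSS fluorescence was read 3 min; 15 concentrations, three runs.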

[15] = cAMP Responsive Elements (CRE) small molecule agonists, cell-based qHTS assay (AID 1963590)
In short: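 Cell line: CRE-bla HEK 293T; medium DMEM/10% dialyzed FBS/0.1 mM NEAA/1 mM pyruvate/25 mM HEPES; 3 h compound exposure; beta-lactamase FRET readout after 2 h substrate loading at RT.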

[16] = cAMP Responsive Elements (CRE) small molecule antagonists, cell-based qHTS assay (AID 1963591; active means well fitted inhibition curve with a large enough effect in the signal ratio in the repeat runs, not every such curve was filed as active; the % refers to the signal ratio)
In short: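 Inhibition of NKH477-driven (0.25 uM final) CRE-beta-lactamase signal in HEK293T cells, 3 h compound exposure at 37 °C, detected by FRET substrate fluorescence.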

[17] = biological target: D(2) dopamine receptor (Homo sapiens) (UniProt P14416); assay: Dopamine D2 receptor (DRD2) small molecule agonists, cell-based qHTS assay (AID 1963594); further: nearly all actives have a fitted effect of over 35% in size
Sequence of D(2) dopamine receptor (Homo sapiens) (P14416 whole entry, looked up): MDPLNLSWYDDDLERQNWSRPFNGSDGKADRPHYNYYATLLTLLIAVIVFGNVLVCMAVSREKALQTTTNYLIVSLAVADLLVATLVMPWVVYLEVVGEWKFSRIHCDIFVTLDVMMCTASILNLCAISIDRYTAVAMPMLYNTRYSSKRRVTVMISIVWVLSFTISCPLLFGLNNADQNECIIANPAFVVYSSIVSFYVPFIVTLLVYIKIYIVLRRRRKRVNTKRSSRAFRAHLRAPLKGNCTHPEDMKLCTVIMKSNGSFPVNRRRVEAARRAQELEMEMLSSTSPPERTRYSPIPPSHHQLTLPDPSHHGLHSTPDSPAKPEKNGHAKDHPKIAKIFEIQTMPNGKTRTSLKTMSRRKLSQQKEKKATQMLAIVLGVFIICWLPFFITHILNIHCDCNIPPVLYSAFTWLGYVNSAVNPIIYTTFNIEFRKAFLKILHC
In short: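 cAMP accumulation in DRD2-HEK293 cells measured by HTRF after 1 h detection; compounds added 10 min before NKH477 (200nM […]) forskolin-analogue stimulation, 30 min at room temperature, with Ro20-1724 present at 0.1 mM final.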

[18] = biological target: D(2) dopamine receptor (Homo sapiens) (UniProt P14416); assay: Dopamine D2 receptor (DRD2) small molecule antagonists, cell-based qHTS assay (AID 1963595; active means well fitted inhibition curve with a large enough effect in the signal ratio in the repeat runs, with a control signal flat; the % refers to the signal ratio)
In short: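 HEK293 cells stably expressing DRD2, preincubated with 0.1 mM Ro20-1724 and compounds 10 min, were stimulated with 200 nM NKH477 plus 12 nM quinpirole for 30 min at room temperature; cAMP measured by HTRF (665/620 nm).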

[19] = biological target: Beta-2 adrenergic receptor (Homo sapiens) (UniProt P07550); assay: Adrenergic beta2 receptor (ADRB2) small molecule antagonists, cell-based qHTS assay (AID 1963592); further: series mostly up to about 92 µM; nearly all actives have a fitted effect of over 50% in size
Sequence of Beta-2 adrenergic receptor (Homo sapiens) (P07550 whole entry, looked up): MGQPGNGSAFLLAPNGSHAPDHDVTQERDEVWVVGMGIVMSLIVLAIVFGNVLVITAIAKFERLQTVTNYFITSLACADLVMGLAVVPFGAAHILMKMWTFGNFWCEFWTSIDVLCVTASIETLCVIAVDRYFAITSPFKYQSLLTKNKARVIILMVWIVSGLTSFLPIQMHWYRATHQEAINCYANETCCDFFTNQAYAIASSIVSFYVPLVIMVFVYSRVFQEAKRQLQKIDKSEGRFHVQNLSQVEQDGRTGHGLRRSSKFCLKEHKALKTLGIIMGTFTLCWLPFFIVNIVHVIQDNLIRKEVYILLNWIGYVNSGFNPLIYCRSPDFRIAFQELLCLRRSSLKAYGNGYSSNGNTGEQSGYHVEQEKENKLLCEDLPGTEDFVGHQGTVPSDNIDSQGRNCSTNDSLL
In short: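 Cells (CHO, stable ADRB2 overexpression) incubated 18-20hr at 37C; compounds added from DMSO; agonist mix (1nM isoproterenol, 100uM IBMX, 25uM Ro-20-1724) added; 0.5hr RT; d2-cAMP and anti-cAMP-cryptate added; 1hr RT; 665/615 nm read.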

[20] = biological target: Muscarinic acetylcholine receptor M1 (Homo sapiens) (UniProt P11229); assay: Cholinergic receptor muscarinic 1 (CHRM1) small molecule agonists, cell-based qHTS assay (AID 1963589); further: nearly all actives have a fitted effect of over 35% in size
In short: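 Each compound was tested at 15 concentrations across three independent runs on dye-loaded CHO cells stably expressing human CHRM1, reading intracellular calcium fluorescence kinetically at 1 sec intervals.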

| Structure (SMILES) | Potency [1] | Potency [2] | Potency [3] | Potency [4] | Potency [5] | Potency [6] | Potency [7] | Potency [8] | Potency [9] | Potency [10] | Potency [11] | Potency [12] | Potency [13] | Potency [14] | Potency [15] | Potency [16] | Potency [17] | Potency [18] | Potency [19] | Potency [20] |
| --- | --- | --- | --- | --- | --- | --- | --- | --- | --- | --- | --- | --- | --- | --- | --- | --- | --- | --- | --- | --- |
| CCC(C(=O)OCCOCCN(CC)CC)c1ccccc1 (stereo unspecified) | inactive | inactive | inactive | inactive | inactive | inactive | inactive | inactive | inactive | inactive | inactive | inactive | 2.68 µM (active) | inactive | inactive | inactive | inactive | inactive | – | – |
| NC(=O)c1ccccc1N | inactive | inactive | inactive | inactive | inactive | inactive | inactive | inactive | inactive | inactive | inactive | inactive | inactive | inactive | inactive | inactive | inactive | – | inactive | – |
| CCCCCCCCCOS(=O)(=O)O | inactive | inactive | inactive | inactive | inactive | inactive | inactive | inactive | inactive | inactive | inactive | inactive | inactive | inactive | inactive | inactive | inactive | inactive | inactive | – |
| COc1cccc(OC)c1C(=O)N[C@@H]1C(=O)N2[C@@H]1SC(C)(C)[C@@H]2C(=O)O | inactive | inactive | inactive | inactive | inactive | inactive | inactive | inactive | inactive | inactive | inactive | inactive | inactive | inactive | inactive | inactive | inactive | inactive | inactive | – |
| COc1ccc(C(=O)c2cccc(O)c2)c(OC)c1 | inactive | inactive | inactive | inactive | inactive | inactive | inactive | inactive | inactive | inactive | inactive | inactive | inactive | inactive | inactive | inactive | – | inactive | inactive | – |
| C=C1C[C@H]2[C@@H]3C=C(C)C4=CC(=O)CC[C@]4(C)[C@H]3CC[C@]2(C)[C@@]1(OC(C)=O)C(C)=O | inactive | inactive | inactive | inactive | inactive | inactive | inactive | inactive | inactive | inactive | inactive | inactive | inactive | inactive | – | – | inactive | inactive | inactive | inactive |
| C=CC(O)CCCCC (stereo unspecified) | inactive | inactive | inactive | inactive | inactive | inactive | inactive | inactive | inactive | inactive | inactive | inactive | inactive | inactive | inactive | inactive | inactive | inactive | inactive | – |
| Cc1occc1SSc1ccoc1C | inactive | 61.1 µM (active) | inactive | inactive | inactive | inactive | inactive | inactive | inactive | inactive | inactive | inactive | inactive | inactive | inactive | inactive | – | – | inactive | – |
